This passage reports AC50 and outcome results from PubChem BioAssay (EPA / NIEHS).

Molecules are shown by their SMILES. Where “and” joins values, the source holds several entries; their conditions need not be identical. Equal entries are not always repeated. Where a structure was tested more than once in an assay, its records may differ in their call. Calls of active or inactive are those of the source. How the source made its calls: active means hit-call score of the fitted dose curve at least 0.9, where 1 is the maximum; inactive means score below 0.9.

A short description of the assay: ATG_TCF_b_cat_CIS: Attagene CIS-FACTORIAL HepG2 Assay for human T-Cell-Factor with beta-catenin (TCF/b-cat) (AID 2282965). To be noted: HepG2 TCF/beta-catenin cis-reporter transcription, actives raise or lower the signal. The protocol: ATG_CIS is a cell-based, multiplexed-readout assay that uses HepG2, a human liver cell line, with measurements taken at 24 hours after chemical dosing in a 24-well plate.ATG_TCF_b_cat_CIS is one of 52 assay component(s) measured or calculated from the ATG_CIS assay. It is designed to make measurements of mRNA induction, a form of inducible reporter, as detected with fluorescence intensity signals by Reverse transcription polymerase chain reaction (RT-PCR) and Capillary electrophoresis technology.Data from the assay component ATG_TCF_b_cat_CIS was analyzed into 1 assay endpoint. This assay endpoint, ATG_TCF_b_cat_CIS, was analyzed with bidirectional fitting relative to DMSO as the negative control and baseline of activity. Using a type of inducible reporter, measures of mRNA for gain or loss-of-signal activity can be used to understand the reporter gene at the transcription factor-level as they relate to the gene TCF7 and TCF7L2 and LEF1 and TCF7L1. Furthermore, this assay endpoint can be referred to as a primary readout, because this assay has produced multiple assay endpoints where this one serves a reporter gene function. To generalize the intended target to other relatable targets, this assay endpoint is annotated to the dna binding intended target family, where the subfamily is HMG box protein.
Human liver HepG2 cells are transiently transfected with multiple reporter transcription units (MRTUs) in 6-well plates using FuGene 6 reagent (Roche; 3 ml FuGene/1 mg DNA). The MRTU constructs are regulated by a cis-regulating element (promoter). […] A major difference between the CIS and TRANS system is that in CIS activities of endogenous TFs are measured, whereas the TRANS assay evaluates changes in activities of exogenous, chimeric NR-Gal4 proteins. […] At the end of 24 hour incubation, total RNA was isolated using TriZol reagent (Invitrogen). The isolated RNA is then reverse-transcribed using oligo(dT) primer and Mo-MLV reverse transcriptase (Invitrogen) with DNAse I (Ambion) treatment for 30 min. The one-tenth of the produced cDNA was amplified by PCR using Taq DNA polymerase (Invitrogen) and two reporter sequence-specific primers. The PCR products were fluorescently labeled by primer extension with 6-arboxyfluorescein (6-FAM) 5'-labeled reporter sequence-specific primer (2 min at 95 C, 20 s at 68 C and 10 min at 72 C) and these products were digested with 5U of HpaI (New England Biolabs) for 2h at 37 C. The fragments were purified using Qiaquick PCR columns (Qiagen), analyzed on an ABI 3130xL genetic analyzer (Applied Biosystems) with peak positions identified by using a set of X-rhodamine (ROX)-labeled MapMarker1000 molecular weight standards (BioVentures). The raw capillary electrophoresis data was processed using Attagraph software (Attagene).
As for `CC/C(=C(/CC)c1ccc(O)cc1)c1ccc(O)cc1`, the AC50 was 11.1 µM (active) and 16.2 µM (active) and 5.89 µM (active); the result was inactive.

In the case of `CC(O)CC(C)(C)O` (stereo not given), the compound was called inactive.

In the case of `O=C(O)Cn1c(=O)n(Cc2ccc(Br)cc2F)c(=O)c2ccc(Cl)cc21`, the outcome was inactive.

With `CCCCOC(=O)c1ccc(O)cc1`, the compound was classed as inactive and the AC50 is 100 µM (active).

On to `CCCCCCCCCCCC[N+](C)(C)C`, for which the result was inactive.

Regarding `Cc1ccc(C(C)C)cc1`, the compound was classed as inactive.

For the compound `Cc1cc2c(cc1C(F)(F)F)N(C(=O)Nc1ccc(Oc3cccnc3C)nc1)CC2`, the compound was classed as inactive.

For the compound `c1ccc2n[nH]nc2c1`, the compound was called inactive.

On to `CC(C)(C)c1csc(-c2cc3cc(OCc4ccccc4CC(=O)O)ccc3o2)n1`, for which the compound was classed as inactive.

As for `O=c1c(-c2ccc(O)cc2)coc2cc(O)cc(O)c12`, the compound was classed as inactive.

Take `OC12N=C(c3ccccc3)SC1Cc1cc(Cl)ccc12` (stereo not given): the call was inactive.

In the case of `O=CCCCC=O`, the AC50 is 71.9 µM (active) and 100 µM (active).

`CC(=O)N1CCN(c2ccc(OC[C@H]3CO[C@](Cn4ccnc4)(c4ccc(Cl)cc4Cl)O3)cc2)CC1`: the half-maximal activity concentration (AC50) was 5.19 µM (active).

In the case of `CCCOC(=O)c1cc(O)c(O)c(O)c1`, the compound was classed as inactive.

Take `Oc1ccc2ccccc2c1`: the half-maximal activity concentration (AC50) was 77.3 µM (active) and 100 µM (active).

Regarding `CCCCCc1ccc(N)cc1`, the concentration at half-maximal activity (AC50) is 8.92 µM (active) and 6.2 µM (active) and 19.5 µM (active); the outcome was inactive.

Consider `CN(C)c1ccc(C(=C2C=CC(=[N+](C)C)C=C2)c2ccc(N(C)C)cc2)cc1`, for which the AC50 is 2.96 µM (active).

For the compound `COc1cc(C(=O)NC2CCN(C)CC2)ccc1Nc1ncc2c(n1)N(C1CCCC1)CC(F)(F)C(=O)N2C`, the AC50 was 4.26 µM (active).

As for `CN1C(=O)N(c2ccccc2Br)Cc2cnc(Nc3ccc4c(c3)OCC(CO)O4)nc21` (stereo not given), the concentration at half-maximal activity (AC50) was 0.116 µM (active).

With `CC1=CC(=O)/C(=C(/C)O)C(=O)O1`, the call was inactive.

As for `OCCO`, the compound was called inactive.

As for `CC(C)(c1cc(Br)c(O)c(Br)c1)c1cc(Br)c(O)c(Br)c1`, the AC50 was 42.6 µM (active) and 22.7 µM (active).

On to `CC(C)(C)c1cc(/C=C2\SC(N)=NC2=O)cc(C(C)(C)C)c1O`, for which the AC50 is 16.3 µM (active).

On to `O=C1c2ccccc2C(=O)N1CCc1noc(-c2ccc(CN3CCCCCC3)s2)n1`, for which the compound was classed as inactive.

For the compound `CCCCCCCCN(C)CCCCCCCC`, the call was inactive.

Take `CCN(Cc1cccnc1)C(=O)c1cccc(Cl)c1[C@]1(C)C(=O)N(Cc2ccc(OC)cc2OC)c2ccc(Cl)cc21`: the AC50 is 5.44 µM (active).

Consider `CC[C@@H]1C[C@H](N(Cc2cc(C(F)(F)F)cc(C(F)(F)F)c2)C(C)=O)c2cc(C(F)(F)F)ccc2N1C(=O)OC(C)C`, for which the compound was called inactive.

As to `c1ccc(C[n+]2cccc3ccccc32)cc1`, the outcome was inactive.

As to `Cc1occc1C(=O)Nc1ccc(C(=O)N2CCC(F)(F)/C(=C\C(=O)N3CCC(N4CCCCC4)CC3)c3ccccc32)cc1`, the concentration at half-maximal activity (AC50) was 26.5 µM (active).

As for `CCCCCCCCCC(=O)O`, the outcome was inactive.

In the case of `CCCCCCCCCCCO`, the compound was classed as inactive.

In the case of `C[C@]12CC[C@@H]3c4ccc(O)cc4CC[C@H]3[C@@H]1CC[C@H]2O`, the outcome was inactive and the AC50 was 27.3 µM (active).

For `O=C(O)Cc1cc(I)c(Oc2ccc(O)c(I)c2)c(I)c1`, the compound was called inactive and the AC50 is 51.2 µM (active).

Consider `c1ccc2ccccc2c1`, for which the call was inactive.

On to `O=c1ccc2ccccc2o1`, for which the result was inactive.
